Assay outcomes (PubChem)
Compounds with a hit are over-represented: about 3.3% of the library has one in this group of screens.
Calb FLC: C. albicans growth inhibition with fluconazole, primary screen, CaCi-2 strain, Alamar Blue fluorescence | C. albicans CaCi-2 (fluconazole-resistant clinical isolate) + fluconazole, 48 h | growth inhibition, % (test concentration not listed) | actives 0.57% (n = 300,000) | AID 1979, 2009;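 active means growth inhibition above about 58% in most replicates, limit read from the data, passing the limit was not always enough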;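 further: all wells also contain fluconazole at 8 µg/ml as a sub-toxic cotreatment; 0% = median of DMSO wells and 100% = median of geldanamycin control wells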
PHOSPHO1 inh: PubChem AID 1565 | Phosphoethanolamine/phosphocholine phosphatase (Homo sapiens), Q8TCT1 | recombinant PHOSPHO1, absorbance phosphatase assay | inhibition, % at 13.3 µM | actives 1.1% (n = 290,000); in the data active means inhibition above about 60%
Target sequence (Q8TCT1 whole entry, looked up): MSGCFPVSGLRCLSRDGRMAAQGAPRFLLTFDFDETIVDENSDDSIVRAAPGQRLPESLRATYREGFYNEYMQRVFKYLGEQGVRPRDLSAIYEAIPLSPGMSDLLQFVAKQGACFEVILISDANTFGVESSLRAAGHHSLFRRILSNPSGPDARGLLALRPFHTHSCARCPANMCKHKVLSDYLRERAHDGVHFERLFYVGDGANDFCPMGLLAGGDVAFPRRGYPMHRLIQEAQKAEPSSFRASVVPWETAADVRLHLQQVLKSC
KCC2 mod: KCC2 cotransporter modulators, thallium flux, primary screen, cell-based, HEK293 KCC2, FluoZin-2 fluorescence, MLSMR | KCC2 cells, thallium flux FluoZin-2 fluorescence | B-score of Tl+ flux slope (higher = more flux/activation; lower = inhibition) at 10 µM | actives 2.2% (n = 190,000) | AID 1456, 2008;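 active means thallium flux slope and its plate-corrected score both differing from the plate sample mean at a set confidence after two filtering rounds, in either direction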;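 further: slope of fluorescence scaled to starting intensity during 10 to 20 s after thallium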
Efflux pump mplx: inhibitors of Candida efflux pumps in yeast, primary screen, S. cerevisiae, Nile Red, multiplex; AID 485275, 2010; S. cerevisiae Candida pump triplex; inhibition, % at 10 µM; actives 0.44% (n = 330,000);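 active means plate passing quality check with inhibition over a set limit, or well fluorescence over plate mean plus 4 SD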;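 further: Nile Red retained in pooled yeast measured as flow cytometry median fluorescence; 0% = buffer negative control and 100% = Enniatin B positive control; higher means more Nile Red kept so more efflux inhibition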
H9c2 protect: cardioprotection against H2O2-induced cell death, primary screen, uHTS, H9c2 cells, ATPLite luminescence | actives 0.63% (n = 360,000) | protection from H2O2 cell death, % at 20 µM | H9c2 cardiomyocytes, H2O2 injury protection, 2 h;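 active means compounds giving at least 50% protection of heart cells from peroxide-induced death in the single-dose screen, raw or plate-pattern-corrected value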;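 further: 0% = DMSO wells with peroxide and 100% = DMSO wells without peroxide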
Numbers without * were called inactive; nt = no result given.

SMILES | Calb FLC | PHOSPHO1 inh | KCC2 mod | Efflux pump mplx | H9c2 protect
CN(C)c1ccc(/C=C/c2cc[n+](C)c3ccccc23)cc1 | nt | -4.9 | -0.596 | nt | -19.1
O=P(O)(Oc1ccccc1)c1ccccc1 | nt | nt | nt | nt | 2.8
O=C1NC(=O)[C@]2(Cc3ccccc3N3CCN(c4ccccc4)CC32)C(=O)N1c1ccccc1 (stereo not given in full) | 18.5 | 18.8 | nt | 0.1 | 14.7
COC(=O)C1=C(c2ccc(Cl)c(C(F)(F)F)c2)C[C@@H]2CC[C@H]1N2C(=O)N1CCC(C)CC1 | nt | nt | nt | 0.6 | 5.7
CC(C)=CCSc1nnc([C@@H](N)Cc2c[nH]c3ccccc23)o1 | 34.7 | 3.5 | -1.83 | 0.1 | -4.7
O=C1C2CCCN2C(c2ccccc2)N1c1ccccn1 (stereo not given) | 62.6* | 3.9 | 0.485 | 0.2 | 1.8
c1ccc2c(CNC3CCCCC3)c[nH]c2c1 | 8.6 | -9.2 | -5.12* | -0.1 | nt
Cc1ccc(-c2cc(-c3ccccc3)cc(-c3ccccc3)[n+]2-c2ccccc2C(=O)O)cc1 | 95.9* | nt | nt | 0.0 | -15.1
CC(C)CCn1c(=O)c(C(=O)Nc2ccccc2S(N)(=O)=O)c(O)c2ccccc21 | -4.8 | -13.8 | 6.61* | 0.0 | -14.3
CN1C(=O)NC(=O)[C@]2(Cc3ccccc3N3CCN(c4ccccc4)CC32)C1=O (stereo not given in full) | 0.2 | 65.0* | -0.55 | 0.3 | 1.1
CCOC(=O)c1cccc(C2=C(CNC(=O)c3cccnc3)[C@H]3CC[C@@H](C2)N3Cc2ccccc2)c1 | nt | nt | nt | nt | 55.2*
O=C(c1ccc(F)c([N+](=O)[O-])c1)N1CC2CC(C1)c1cccc(=O)n1C2 (stereo not given) | 3.0 | 29.2 | nt | 0.1 | -5.5
CC(=O)OC1C(=O)OCC23CCC4(C)OC4C2OC2CC(OC(=O)C=CC=CC(=O)OCCC1C)C3(C)C21CO1 (stereo not given) | nt | nt | nt | nt | 55.8*
O=C(C[N+]12CCC(CC1)C(C(O)(c1ccccc1)c1ccccc1)C2)c1ccc(Br)cc1 (stereo not given) | 94.9* | 19.7 | 0.714 | -0.1 | 10.4
CN(C)CCN(C(=O)COc1ccc(Cl)cc1)c1nc2cc3c(cc2s1)OCO3 | -4.9 | 62.9* | nt | 0.2 | 2.0
COc1ccc(C)cc1NC1=NC(C)(C)CS1 | -7.5 | 7.3 | 0.951 | 0.0 | -0.4
Nc1nc(N)c2cnnn2n1 | nt | nt | nt | nt | 0.5
O=[N+]([O-])c1ccc(-[n+]2c(-c3ccccc3)cc(-c3ccccc3)cc2-c2ccccc2)cc1 | -1.5 | 35.6 | nt | 0.2 | -7.1
CC12CCC(=O)C=C1CCC1C2CCC2(C)C1CCC2(O)CC#N (stereo not given) | nt | nt | nt | nt | -1.6
CCn1cc(C(=O)c2ccccc2)c2ccccc21 | 97.5* | 11.3 | 0.07 | 0.2 | -3.4
COc1ccc(C2=NCC(=S)Nc3ccc(Cl)cc32)cc1Cl | 6.0 | 20.8 | nt | -0.1 | 17.9
OCC[N+]12CCC(CC1)C(C(O)(c1ccccc1)c1ccccc1)C2 (stereo not given) | -4.7 | 28.3 | 0.806 | 0.3 | -1.8
C=C(C)CSc1nnc([C@@H](N)Cc2c[nH]c3ccccc23)o1 | 26.4 | 89.1* | nt | 0.0 | -0.1
COc1ccc(CCNCC2CCCO2)cc1 (stereo not given) | -2.2 | 13.0 | nt | 0.1 | -1.4
CCCc1cc(=O)oc2cc(OCC(=O)N3C[C@H]4C[C@@H](C3)c3cccc(=O)n3C4)ccc12 | 1.3 | 39.0 | nt | 0.0 | 3.9
SMILES | Calb FLC | PHOSPHO1 inh | KCC2 mod | Efflux pump mplx | H9c2 protect
O=[N+]([O-])c1c2ccccc2cc2ccccc12 | nt | nt | nt | 0.3 | -2.8
CC(O)C1C=CC=CC(=O)OC2CC3OC4C5OC5(C)CCC4(COC(=O)C4OC4(C)C(O)CO1)C2(C)C31CO1 (stereo not given) | nt | nt | nt | nt | -1.7
Clc1ccc2sc(C3CCNCC3)nc2c1 | -4.9 | 32.7 | nt | 0.1 | 2.4
CC(C)NC(=O)Cn1cc(C(=O)c2ccccc2)c2ccccc21 | -1.8 | nt | nt | 0.0 | -3.8
CCC(c1nnnn1Cc1ccccc1)N1CCC(n2c(=O)[nH]c3ccccc32)CC1 (stereo not given) | nt | nt | nt | nt | 51.1*
CC1=CC2OC3CC4OC(=O)C=CC=CC(=O)OCCC(C)C(O)C(=O)OCC2(CC1O)C4(C)C31CO1 (stereo not given) | nt | nt | nt | nt | 53.7*
CC[n+]1c(/C=C/N(C)c2ccccc2)sc2ccc(Cl)cc21 | 105.7* | 11.5 | -1.66 | 0.1 | -15.7
CN(C)c1ccc(/C=C/C=C/c2sc3ccccc3[n+]2C)cc1 | 98.0* | 6.3 | 0.0989 | -0.1 | -9.9
CC[N+](CC)(CC)CC | -12.2 | 13.0 | 0.422 | 0.0 | 19.4
O=C1C2CCN(CC2)C1Cc1ccc(OCc2ccccc2)cc1 (stereo not given) | 109.2* | 42.8 | -0.496 | 0.0 | -5.9
COc1ccc(-[n+]2c(-c3ccccc3)cc(-c3ccccc3)cc2-c2ccccc2)cc1 | 108.4* | nt | nt | nt | nt
CCCCn1c(=O)c(C(=O)Nc2ccccc2C)c(O)c2ccccc21 | -10.6 | 29.5 | nt | -0.1 | 30.8
Cc1ccc(NC(=O)CSc2nnc([C@@H](N)Cc3c[nH]c4ccccc34)o2)c(C)c1 | 109.3* | 37.9 | -0.557 | -0.1 | -0.5
N[C@@H](Cc1c[nH]c2ccccc12)c1nnc(SCc2ccc(F)cc2)o1 | 12.4 | 62.2* | -1.37 | nt | 4.0
O=C1C2CCCN2C(c2ccc(Cl)cc2)N1c1ccccn1 (stereo not given) | 11.1 | 15.5 | nt | 0.2 | 4.0
CCOc1cccc(OCC)c2c(C)[n+](CC3CCCO3)c(C)c1-2 (stereo not given) | 2.7 | 95.4* | -1.16 | 0.1 | 3.3
O=C1NC(=O)[C@]2(Cc3ccccc3N3CCN(c4ccccc4)CC32)C(=O)N1Cc1ccccc1 (stereo not given in full) | 14.1 | 71.5* | -1.69 | 0.2 | 0.3
Oc1ccc(-[n+]2c(-c3ccccc3)cc(-c3ccccc3)cc2-c2ccccc2)cc1 | 102.6* | nt | nt | 0.0 | -8.4
N[C@@H](Cc1c[nH]c2ccccc12)c1nnc(SCc2ccccc2)o1 | 10.0 | 21.8 | nt | 0.0 | -1.2
CCc1ccccc1NC(=O)CSc1nnc([C@@H](N)Cc2c[nH]c3ccccc23)o1 | 14.9 | 50.9 | -1.15 | 0.1 | -3.1
CN1CCN(c2ccc([N+](=O)[O-])c(SCCO)c2)CC1 | -3.2 | -3.4 | 0.0157 | -0.1 | 2.5
